Among the data in PubChem BioAssay (Tox21) are Potency and outcome values, retold here.

Inconclusive results are not listed. The source made the active and inactive calls. Unless noted, calls come from the whole dose curve; as a rule, active = well fitted curve in the direction sought with a large enough effect in the repeat runs; inconclusive = weak or mixed curves; inactive = no such curve, though single readings can be large; an effect the other way counts as inactive or inconclusive.

Test [1] can be described thus: qHTS assay to identify small molecule antagonists of the thyroid receptor (TR) signaling pathway - cell viability counter screen (AID 743064). Note: nearly all actives have a fitted effect of over 50% in size. The gist of the method: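 In rat pituitary GH3.TRE-Luc reporter cells co-exposed to compound and 1 nM T3 for 23.5 h, cytotoxicity was assessed with CellTiter-Fluor in the same wells, read by fluorescence.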
Background: qHTS replaces the single test concentration by a dilution series.

Test [2] can be described thus: qHTS assay to identify small molecule antagonists of the thyroid receptor (TR) signaling pathway (AID 743065). Note: series mostly up to about 70 µM; nearly all actives have a fitted effect of over 55% in size. The procedure, abridged: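 GH3.TRE-Luc rat pituitary cells carrying two TR response elements driving luciferase were plated for 4 h, given compound plus 1 nM T3 (final), and incubated 23.5 h at 37 C. ONE-Glo luminescence measured reporter inhibition; CellTiter-Fluor fluorescence tracked cytotoxicity.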

Test [3] concerns thyroid hormone receptor (rat, GH3 cells). Description: qHTS assay to identify small molecule agonists of the thyroid receptor (TR) signaling pathway (AID 743066; calls by dose curve).
Test [4] deals with Estrogen receptor (Homo sapiens) (UniProt P03372). Description: qHTS assay to identify small molecule antagonists of the estrogen receptor alpha (ER-alpha) signaling pathway (AID 743069; active = well fitted curve in the direction sought with a large enough effect in the signal ratio in the repeat runs, not every such curve was filed as active; the % refers to the signal ratio). The gist of the method:
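HEK293 cells stably carrying an ER-alpha-UAS-bla beta-lactamase reporter were pre-cultured overnight in 2% charcoal-stripped FBS medium. Test compounds in DMSO were added together with 17beta-estradiol for 18 hr at 37C. Read-out was fluorescence after 2 hr with LiveBLAzer B/G FRET substrate at room temperature.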

Test [5] is described as follows: qHTS assay to identify small molecule antagonists of the estrogen receptor alpha (ER-alpha) signaling pathway - cell viability counter screen (AID 743074; calls by dose curve; note: nearly all actives have a fitted effect of over 45% in size).
Test [6] concerns the target Estrogen receptor (Homo sapiens) (UniProt P03372). Kind of test: qHTS assay to identify small molecule agonists of the estrogen receptor alpha (ER-alpha) signaling pathway (AID 743075; calls by dose curve).
The target is the same in test [7]. Description: qHTS assay to identify small molecule agonists of the estrogen receptor alpha (ER-alpha) signaling pathway using the BG1 cell line (AID 743079). Note: nearly all actives have a fitted effect of over 20% in size. Note: potency is the fitted concentration of half-maximal effect.
Test [8] is described as follows: qHTS assay to identify small molecule antagonists of the estrogen receptor alpha (ER-alpha) signaling pathway using the BG1 cell line (AID 743080; calls by dose curve;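 note: BG1 cells stimulated with 17beta-estradiol alongside compound; series mostly up to about 70 µM; nearly all actives have a fitted effect of over 25% in size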). The procedure, abridged:
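BG1-Luc-4E2 cells (endogenous full-length ER-alpha, 4xERE luciferase) hormone-starved 5 days in charcoal-stripped FBS, plated 4,000/well for 24 h, then compound plus 17beta-estradiol for 21.5 h at 37 C; ONE-Glo luminescence read.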

Test [9] can be described thus: qHTS assay to identify small molecule antagonists of the estrogen receptor alpha (ER-alpha) signaling pathway using the BG1 cell line - cell viability counter screen (AID 743081).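 Note: compound given together with 17beta-estradiol as the ER stimulus; series mostly up to about 70 µM; nearly all actives have a fitted effect of over 45% in size.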
The target of a further test is Aromatase (Homo sapiens) (UniProt P11511). Description: qHTS assay to identify aromatase inhibitors (AID 743083). Note: series mostly up to about 70 µM; nearly all actives have a fitted effect of over 55% in size.
Test [10] is described as follows: qHTS assay to identify aromatase inhibitors - cell viability counter screen (AID 743084).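 Note: cells stimulated with testosterone during compound exposure; nearly all actives have a fitted effect of over 55% in size.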
Test [11] addresses Aryl hydrocarbon receptor (Homo sapiens) (UniProt P35869). Description: qHTS assay to identify small molecule that activate the aryl hydrocarbon receptor (AhR) signaling pathway (AID 743085).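 Note: HG2L7.5c1 human HepG2 liver cells with stably integrated DRE-driven firefly reporter; series mostly up to about 70 µM; nearly all actives have a fitted effect of over 15% in size.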 The gist of the method:
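AhR agonist activity is inferred from enhanced light output of a DRE-controlled firefly luciferase reporter in HepG2 cells, measured with ONE-Glo following 24 h treatment at 37C.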

A short description of test [12]: qHTS assay to identify small molecule that activate the aryl hydrocarbon receptor (AhR) signaling pathway - cell viability counter screen (AID 743086).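 Note: HepG2 liver cells carrying the AhR DRE luciferase reporter; series mostly up to about 70 µM; nearly all actives have a fitted effect of over 45% in size.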 The gist of the method: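 HepG2-AhR-luc (HG2L7.5c1) cells, 4000/well, were preincubated 5 h at 37C, exposed to compound in qHTS format for 24 hr at 37C, then given CellTiter-Fluor for 30 min; viability was read as fluorescence in the reporter wells.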

The target of test [13] is Peroxisome proliferator-activated receptor gamma (Homo sapiens) (UniProt P37231). Description: qHTS assay to identify small molecule agonists of the peroxisome proliferator-activated receptor gamma (PPARg) signaling pathway (AID 743094; active = well fitted activation curve with a large enough effect in the signal ratio in the repeat runs, not every such curve was filed as active; the % refers to the signal ratio). The gist of the method:
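Compounds dissolved in DMSO were added to PPARg UAS-bla HEK293H cells for 17 h at 37C, and reporter expression was quantified by fluorescence intensity after 1 h with LiveBLAzer B/G FRET substrate.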

The target is the same in test [14]. Description: qHTS assay to identify small molecule antagonists of the peroxisome proliferator-activated receptor gamma (PPARg) signaling pathway (AID 743191; calls by dose curve; note: series mostly up to about 63 µM; nearly all actives have a fitted effect of over 30% in size). The gist of the method:
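GeneBLAzer PPARg UAS-bla HEK293H cells carrying a UAS-driven beta-lactamase reporter were plated at 3000 cells/well, preincubated 5 h at 37C, then given compound for 17 h at 37C; LiveBLAzer B/G FRET substrate was read after 1 h at room temperature.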

Test [15] can be described thus: qHTS assay for small molecule agonists of the antioxidant response element (ARE) signaling pathway (AID 743202; active = well fitted activation curve with a large enough effect in the signal ratio in the repeat runs, not every such curve was filed as active; the % refers to the signal ratio). The procedure, abridged: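 Read-out: LiveBLAzer B/G FRET substrate fluorescence after 2 h at room temperature, following 16 h compound treatment at 37 C of HepG2 cells carrying an ARE-driven beta-lactamase reporter.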
The nature of test [16]: qHTS assay for small molecule agonists of the antioxidant response element (ARE) signaling pathway - cell viability counter screen (AID 743203; calls by dose curve; note: nearly all actives have a fitted effect of over 55% in size). The gist of the method: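 Following 16 hrs of compound treatment at 37C, HepG2 cells with an ARE-controlled beta-lactamase gene were lysed with CellTiter-Glo. Luminescence was read after 30 min at room temperature.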
Test [17] in a line: qHTS assay for small molecule activators of the heat shock response signaling pathway - cell viability counter screen (AID 743209). Note: nearly all actives have a fitted effect of over 50% in size. The procedure, abridged:
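Readout: CellTiter-Glo luminescence, 30 min at room temperature. System: HSE-bla HeLa cells, 1500/well, plated overnight. Treatment: compounds in DMSO, 5 h at 37 C.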

The nature of test [18]: qHTS assay for small molecule activators of the heat shock response signaling pathway (AID 743210; active = well fitted activation curve with a large enough effect in the signal ratio in the repeat runs, with a control signal flat, not every such curve was filed as active; the % refers to the signal ratio; note: series mostly up to about 63 µM). The gist of the method: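 HSE-bla HeLa cells (beta-lactamase reporter under heat shock response elements) were exposed to compounds for 5 h at 37 C, then loaded with LiveBLAzer B/G FRET substrate for 2.5 h at room temperature before fluorescence reading.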
A short description of test [19]: qHTS assay to identify small molecule antagonists of the peroxisome proliferator-activated receptor gamma (PPARg) signaling pathway - cell viability counter screen (AID 743194). Note: nearly all actives have a fitted effect of over 55% in size. The procedure, abridged: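 PPARg-UAS-bla HEK293H cells were plated, rested 5 h at 37 C, then treated with compounds plus rosiglitazone (50 nM final) for 17 h at 37 C; viability was then read by CellTiter-Glo luminescence after 30 min at room temperature.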

Estrogen receptor (Homo sapiens), sequence (P03372 whole entry, looked up): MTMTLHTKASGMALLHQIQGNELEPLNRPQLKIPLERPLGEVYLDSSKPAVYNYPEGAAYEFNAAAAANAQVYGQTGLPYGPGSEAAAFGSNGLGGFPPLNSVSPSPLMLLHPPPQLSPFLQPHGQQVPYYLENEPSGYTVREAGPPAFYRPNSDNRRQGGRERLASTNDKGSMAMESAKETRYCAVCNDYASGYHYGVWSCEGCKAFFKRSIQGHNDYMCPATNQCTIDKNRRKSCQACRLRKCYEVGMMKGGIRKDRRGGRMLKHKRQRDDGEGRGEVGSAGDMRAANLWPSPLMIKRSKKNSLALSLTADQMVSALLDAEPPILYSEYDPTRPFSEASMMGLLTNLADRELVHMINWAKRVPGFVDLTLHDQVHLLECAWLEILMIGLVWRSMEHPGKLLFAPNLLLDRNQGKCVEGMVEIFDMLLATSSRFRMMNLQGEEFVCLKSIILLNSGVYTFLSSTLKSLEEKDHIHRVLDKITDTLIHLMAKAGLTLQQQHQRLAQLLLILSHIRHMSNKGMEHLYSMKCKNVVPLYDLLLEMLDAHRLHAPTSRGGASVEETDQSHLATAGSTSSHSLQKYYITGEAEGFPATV
Aromatase (Homo sapiens), sequence (P11511 whole entry, looked up): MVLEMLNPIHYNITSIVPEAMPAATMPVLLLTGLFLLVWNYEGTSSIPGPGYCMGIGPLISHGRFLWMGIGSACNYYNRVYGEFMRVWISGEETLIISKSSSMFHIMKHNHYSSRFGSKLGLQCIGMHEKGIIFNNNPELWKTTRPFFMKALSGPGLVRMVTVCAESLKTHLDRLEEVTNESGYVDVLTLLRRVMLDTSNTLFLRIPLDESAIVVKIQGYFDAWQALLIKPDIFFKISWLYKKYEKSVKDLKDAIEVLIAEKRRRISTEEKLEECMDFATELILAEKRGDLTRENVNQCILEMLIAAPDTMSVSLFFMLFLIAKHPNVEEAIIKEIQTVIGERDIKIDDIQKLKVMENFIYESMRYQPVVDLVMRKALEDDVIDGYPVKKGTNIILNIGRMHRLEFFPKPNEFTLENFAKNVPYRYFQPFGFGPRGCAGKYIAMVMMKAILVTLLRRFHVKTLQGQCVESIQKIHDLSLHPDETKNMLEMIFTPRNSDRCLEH
Aryl hydrocarbon receptor (Homo sapiens), sequence (P35869 whole entry, looked up): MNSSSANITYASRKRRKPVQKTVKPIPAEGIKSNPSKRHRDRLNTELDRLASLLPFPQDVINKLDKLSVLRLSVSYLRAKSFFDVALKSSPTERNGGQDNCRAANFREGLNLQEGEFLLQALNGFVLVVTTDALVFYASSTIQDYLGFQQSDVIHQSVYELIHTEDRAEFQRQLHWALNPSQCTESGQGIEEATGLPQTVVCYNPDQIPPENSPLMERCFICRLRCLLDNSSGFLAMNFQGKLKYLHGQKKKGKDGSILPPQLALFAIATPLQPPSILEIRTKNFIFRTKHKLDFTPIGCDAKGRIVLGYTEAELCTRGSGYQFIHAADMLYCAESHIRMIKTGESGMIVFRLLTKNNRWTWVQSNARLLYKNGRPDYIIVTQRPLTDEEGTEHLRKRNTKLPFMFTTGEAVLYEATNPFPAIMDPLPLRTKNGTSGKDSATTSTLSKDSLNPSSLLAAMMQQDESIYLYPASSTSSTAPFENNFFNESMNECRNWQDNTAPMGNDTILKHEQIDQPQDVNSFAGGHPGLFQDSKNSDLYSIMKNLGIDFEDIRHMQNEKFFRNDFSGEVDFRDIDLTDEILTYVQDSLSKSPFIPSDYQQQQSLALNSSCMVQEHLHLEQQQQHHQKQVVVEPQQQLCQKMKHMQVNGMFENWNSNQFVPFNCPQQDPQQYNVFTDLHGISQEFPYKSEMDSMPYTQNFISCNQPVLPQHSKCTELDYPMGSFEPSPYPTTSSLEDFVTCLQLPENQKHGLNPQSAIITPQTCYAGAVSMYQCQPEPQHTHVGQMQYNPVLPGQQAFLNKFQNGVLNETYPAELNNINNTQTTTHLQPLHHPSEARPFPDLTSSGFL
Peroxisome proliferator-activated receptor gamma (Homo sapiens), sequence (P37231 whole entry, looked up): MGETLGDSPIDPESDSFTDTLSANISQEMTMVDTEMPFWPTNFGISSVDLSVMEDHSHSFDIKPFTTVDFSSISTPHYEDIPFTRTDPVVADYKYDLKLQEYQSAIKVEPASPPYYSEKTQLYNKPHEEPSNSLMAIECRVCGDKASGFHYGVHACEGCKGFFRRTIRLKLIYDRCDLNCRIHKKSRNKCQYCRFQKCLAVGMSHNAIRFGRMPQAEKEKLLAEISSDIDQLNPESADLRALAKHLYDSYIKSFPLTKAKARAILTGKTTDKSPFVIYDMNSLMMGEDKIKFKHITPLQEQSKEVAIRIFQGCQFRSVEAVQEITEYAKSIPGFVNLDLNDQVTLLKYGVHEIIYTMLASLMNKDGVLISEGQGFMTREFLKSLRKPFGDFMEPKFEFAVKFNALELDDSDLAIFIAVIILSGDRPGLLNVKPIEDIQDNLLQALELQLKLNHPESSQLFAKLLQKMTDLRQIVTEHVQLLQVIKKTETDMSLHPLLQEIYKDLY

For `c1ccc(CC2=NCCN2)cc1`, the Potency entry (in test [1]; in test [2]; in test [6]; in test [7]; in test [9]; with Aromatase (Homo sapiens)) was “inactive” in each case. The Potency entry in test [10], in [11], in test [12], in test [14], in [15] and in [16] was “inactive” throughout. The result in [3], in test [4], in [5], in [8], in [13] and in test [17] was inactive. Further, the result in test [18] was inactive.

As to `CCCCCCCCCCCCCCCCC`, the Potency result (in [1]; in test [2]; in test [6]; in [9]; in the test with Aromatase (Homo sapiens); in test [10]) was “inactive” throughout. For the same molecule, the Potency entry in test [11], in [12] and in [15] was “inactive” throughout. Besides, the call in [3], in test [4], in test [5], in [8], in test [13] and in test [17] was inactive. The molecule was called inactive in [18]. In addition, the Potency in [7] was 61.1 µM (active).

For `Cc1ccc(Cl)cc1Cl`, the Potency entry (in test [1]; in [2]; in [6]; in test [7]; in [9]; with Aromatase (Homo sapiens)) was “inactive” each time. Also, the Potency result in [10], in test [11], in test [12], in test [15] and in test [16] was “inactive” in each case. Moreover, the molecule was classed as inactive in [3], in test [4], in [5], in [8], in [19] and in [17]. Further, in [18], the outcome was inactive.

Take `CCN(CC)CCNC(=O)c1cc(S(C)(=O)=O)ccc1OC`: the Potency result (in test [1]; in test [2]; in test [6]; in [7]; in test [9]; with Aromatase (Homo sapiens)) was “inactive” each time. Moreover, the Potency entry in [10], in [11], in test [12], in [14] and in test [15] was “inactive” each time. The call in [3], in test [4], in test [5], in test [8], in [13] and in [19] was inactive. In addition, the outcome in [18] was inactive.

Take `Cc1cc2c(cc1S(N)(=O)=O)S(=O)(=O)CCC2`: the Potency result (in [1]; in test [2]; in test [6]; in test [7]; in test [9]; with Aromatase (Homo sapiens)) was “inactive” each time. Also, the Potency entry in test [10], in test [11], in test [12] and in test [15] was “inactive” in each case. Besides, the result in test [3], in test [4], in [5], in [8], in test [13] and in test [19] was inactive. The result in test [17] and in [18] was inactive.

For the molecule `O=C(O)CCCl`, the Potency result (in [1]; in [2]; in test [6]; in test [7]; in test [9]; with Aromatase (Homo sapiens)) was “inactive” in each case. Also, the Potency result in test [10], in [11], in test [12], in [15] and in test [16] was “inactive” each time. For the same molecule, the call in test [3], in test [4], in [5], in [8], in test [19] and in [17] was inactive. The result in [18] was inactive.

For the molecule `CC(C)NC(=O)NC(C)C`, the Potency entry (in test [1]; in test [2]; in [6]; in test [7]; in test [9]; in the test with Aromatase (Homo sapiens)) was “inactive” in each case. For the same molecule, the Potency result in test [10], in [11], in test [12] and in [16] was “inactive” each time. The call in test [3], in [4], in test [5], in test [8], in [19] and in [17] was inactive. For the same molecule, in test [18], the result was inactive.

Consider `CC(C)CCCC(C)N` (configuration not stated), for which the Potency entry (in test [1]; in test [2]; in test [6]; in [9]; in the test with Aromatase (Homo sapiens); in test [10]) was “inactive” in each case. The Potency entry in [11], in test [12] and in test [16] was “inactive” in each case. The call in [3], in test [4], in [5], in test [8], in [19] and in test [17] was inactive. The molecule was called inactive in test [18]. The Potency in [7] is 21.1 µM (active).
